According to the supplement of paper PMC6555819:

Columns and labels:
Test in all cases: PBM binding z-score (relative to random genomic background probes); higher = stronger binding; sequences stand for … in GC…GCGATTGACAGCGTAGAATGAAGG
[1] = tested on: FXR:RXRa (NR concentration 270 nM, RXRa partner concentration 90 nM)
How it was run: (§1)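 Custom Agilent 4×180K protein-binding microarrays carried double-stranded probes, each with a 34-nt variable region. These regions held direct-repeat seeds, single-nucleotide variants, half-site ablations and random human genomic background sequences. Ligand-free nuclear receptor dimers were incubated on the arrays for 1 h, antibodies against each partner (one per run) detected binding, and scanned fluorescence was regression-normalized. Binding z-scores take the random background probes as reference.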

[2] = tested on: LXRa:RXRa (NR concentration 270 nM, RXRa partner concentration 90 nM)
How it was run: as §1

[3] = tested on: LXRa homodimer (NR concentration 270 nM)
How it was run: as §1

[4] = tested on: LXRb:RXRa (NR concentration 270 nM, RXRa partner concentration 90 nM)
How it was run: as §1

[5] = tested on: LXRb homodimer (NR concentration 270 nM)
How it was run: as §1

[6] = tested on: PPARa:RXRa (NR concentration 270 nM, RXRa partner concentration 90 nM)
How it was run: as §1

[7] = tested on: PPARg:RXRa (NR concentration 180 nM, RXRa partner concentration 90 nM)
How it was run: as §1

[8] = tested on: PPARg:RXRa 270nM:90nM, anti-RXR (NR concentration 270 nM, RXRa partner concentration 90 nM)
How it was run: as §1

[9] = tested on: PPARg:RXRa 30nM:10nM, anti-RXR (NR concentration 30 nM, RXRa partner concentration 10 nM)
How it was run: as §1

[10] = tested on: PPARg:RXRa 90nM:30nM, anti-RXR (NR concentration 90 nM, RXRa partner concentration 30 nM)
How it was run: as §1

Sequence	PBM binding z-score [1]	PBM binding z-score [2]	PBM binding z-score [3]	PBM binding z-score [4]	PBM binding z-score [5]	PBM binding z-score [6]	PBM binding z-score [7]	PBM binding z-score [8]	PBM binding z-score [9]	PBM binding z-score [10]
ATCGAAAGGTCGACGAGTTGAGTATACACCGTTT	3.68	3.25	0.0436	2.75	0.676	3.98	2.27	2.77	1.17	1.91
CGAACTAGGTCAAAGGATAGTGAAAGGCGACGTA	3.37	2.22	-0.4	1.58	-0.272	4.93	8.97	7.71	6.95	8.35
ACTATCAGGCCAAGGGTCACTCAAGATTAGTCCG	2.77	3.13	0.488	2.87	0.938	4.54	7.66	7.12	6.22	7.87
ATATGTAGGTTACATGCGGGTCATTCAGGCTATG	2.21	4.55	0.959	2.66	0.785	4.22	5.9	5.3	2.6	4.65
CAGACTAGGTCAAAGGTCAAAGTCGAGCCAACCA	8.06	6.96	4.82	7.09	2.54	7.49	13.9	10.9	13.4	13.3
CGAATTAGGTCAAAGGACAGTGAAAGGCGACGTA	4.51	3.08	0.314	2.23	0.106	6.11	9.47	8.69	8.66	9.34
CCTACTGGGCCACGTAAGGTCATTGATTCAGTGA	3.42	5.12	3.52	3.3	-0.468	3.47	3.29	3.76	0.808	2.54
CTCGAAAGGTCGTGCTCAGGTGAGTACACCAAAC	5.63	3.63	0.149	3.14	0.685	4.94	3.11	4.4	1.61	2.91
CGAACTAGGTCACCAGGACAGTTAAGAGGTTGGA	3.97	2.32	0.241	1.84	-0.421	5.2	8.53	6.67	4.77	6.38
CGAACTAGGACACCAGGACAGTGAAGAGGTTGGA	-0.0401	-0.43	-0.083	-0.854	-0.923	0.865	2.08	1.33	0.527	0.812
CGTCCAAGGTCAAAGGTCAGTAAAGAGATGACGG	8.12	6.87	3.18	6.62	2	7.32	10.8	9.28	7.89	9.37
ATATGTATGTTAGGGTCATTCAGAAAGTAGGGAA	4.58	3.8	1.34	4.19	1.46	4.84	4.3	3.99	1.85	3.4
GCTCGGGGGACAAGGTCAGAGCTTTGTCCGTAGA	3.46	3.46	0.143	3.96	4.29	4.25	3.61	4.54	1.72	3.56
CCGTACGGGTCAAGGTTATAGCACGGGTGGTACG	5.23	3.78	-0.221	3.11	-0.132	4.76	4.03	4.28	1.2	2.77
TCTGCTGGGTCAACGATGGTCAGCTAATCTGCTA	2.59	1.95	-0.835	1.16	-0.168	3.19	1.92	2.57	1.69	2.14
CAGCCTAGGTGAGGGCCAGTATAGGAGGAACGTT	-0.516	-0.622	-0.626	-0.617	-1.21	-0.243	0.16	-0.421	-0.568	-0.607
ATCGGAAGGTCGAGGTGAGTATAGAGAAAGGGAA	2.07	1.65	-0.107	1.23	0.134	2.5	1.23	1.33	0.513	0.876
ATCTCTAGGTAAAGGTCAGTGAAAGATCGATAGA	3.48	3.55	1.74	3.42	1.54	4.32	6.77	6.29	4.39	6.41
ACTAGTTGGTCACCTGAGGTCACACACAATTCGG	4.76	6.29	6.67	4.97	1.5	4.17	2.75	3.37	1.09	2.1
CTCGAAAGGTCGTGCTTAGGTGAGTATACCAAAC	4.83	3.99	0.372	3.46	0.121	4.98	2.86	4.3	1.12	2.98
ACATGTAGGTTAGGGTCATTCAGAAAGTAGGGAA	5.38	4.23	1.48	4.58	1.99	5.48	6.68	5.77	3.37	5.57
CTCCAAAGGTCGGTTGAGGTGAGTATACGGATAA	2.49	1.93	-0.152	1.71	-0.00126	2.95	1.01	1.64	0.12	0.875
CGAACTACGTCACCAGGACAGTGAAGAGGTTGGA	-0.0876	-0.2	-0.121	-0.435	-0.676	-0.258	0.527	-0.464	0.0797	-0.46
TAGCCTAGGTCATTCAGGCGCCAGTATAGAAAGC	5.09	3.26	0.555	2.5	0.661	3.35	2.01	2.37	0.32	1.41

Sequence	PBM binding z-score [1]	PBM binding z-score [2]	PBM binding z-score [3]	PBM binding z-score [4]	PBM binding z-score [5]	PBM binding z-score [6]	PBM binding z-score [7]	PBM binding z-score [8]	PBM binding z-score [9]	PBM binding z-score [10]
ATATGTAGGTTAGGGTGATTCAGAAAGTAGGGAA	1.37	1.32	0.569	1.83	1.47	3.62	5.4	4.45	2.06	3.62
ATATGTAGGTTATGGTCATTCAGAAAGTAGGGAA	1.06	1.36	0.432	1.37	0.916	3.29	4.98	4.06	2.18	3.32
AGCGAAAGGTCGAAGGTGAGTATACCCACCCGAA	4.1	3.39	-0.15	2.68	-0.267	4.61	4.72	5.09	2.12	4.25
CGAACTAGGTCAAATGACAGTGAAAGGCGACGTA	4.96	3.06	0.264	2.29	0.271	5.2	8.2	6.78	5.35	7.38
CGAACTAGGTCAAAGGACAGTGACAGGCGACGTA	4.22	2.82	0.19	1.88	-0.493	5.56	10.5	8.72	8.9	9.48
CGAACTAAGTCATTGACAGGACAGTGAATAGTAA	-0.324	-0.239	-0.0692	-0.347	-0.466	-0.0981	0.241	0.0844	-0.211	-0.239
CCTAGCAGGCCAATCGGGGTCACTCAAGGCTTGA	4.42	4.3	0.394	3.97	-0.646	4.79	2.8	3.72	0.796	2.75
CGAACTAGGTCAAAGGACGGTGAAAGGCGACGTA	4.04	2.51	-0.304	1.41	-0.584	5.34	9.5	8	7.43	8.82
CGTCAAAGTTCAAGTTAACGTAACAGAAAGCAGC	7.26	6.56	4.75	4.33	2.63	5.3	5.08	5.71	2.68	4.8
CGAACTAGGTCACCAGGACGGTGAAGAGGTTGGA	3.75	2.3	-0.206	1.19	-0.86	5.23	8.37	6.93	4.31	6.43
CCTTACCGGTCAAGGTTATAGCACGGGTGGTACG	1.7	1.88	0.946	1.05	0.381	1.83	0.758	0.908	-0.303	0.282
TGTCAAAGCTCAAAGGTAACGTAAGTATCCACAC	0.08	-0.0986	-0.625	0.416	-0.838	1.04	1.25	1.81	0.686	1.43
CCTTACGGGTCACTGACAGGTCATAGCATTTGGA	5.83	5.72	2.3	4.51	-0.00143	5.36	4.81	5.35	2.02	4.03
CCTCGGAGGACACCAGGAGGTCAGAGCTGCCAGA	1.2	1.69	0.739	1.12	-0.792	2.14	0.153	0.169	-0.691	-0.278
ATATGTAGGTTTGGGTCATTCAGAAAGTAGGGAA	1.74	1.71	0.946	2.49	1.68	3.1	2.34	2.64	1.4	2.29
CGAAATAGGTCACCAGGACAGTGAAGAGGTTGGA	5.67	4.08	0.461	3.13	0.187	5.9	8.44	7.47	4.7	6.97
GCTGCTAGGTCATGTTGGTCAGCTAACGGGTACG	3.46	2.59	0.616	1.75	0.329	3.03	1.62	2.3	0.174	1.38
ATGTGTAGGTTACATCCGGGTCATTCAGGCTATG	2.23	4.19	1.76	2.87	0.855	3.45	2.44	2.64	0.934	2.02
CGAAGTAGGTCAAAGGACAGTGAAAGGCGACGTA	4.62	3.33	0.269	2.23	-0.098	5.66	10.5	8.99	8.23	9.73
CCTACGGGGCCAAAGGTCATTGATTCCAATGCTC	5.67	5.59	4.4	5.16	0.715	6.04	11	9.49	8.43	11.1
CGTCAAAGTTCAACTAAGGTAACGTATAGCACGC	7.12	6.07	4.63	4.52	2.2	5.23	5.1	5.56	2.29	4.48
CGTCGGAGGACAACAGGAGGTCAGAGCTGCCAGA	1.46	2.29	2.3	1.48	-0.649	1.98	0.434	0.482	-0.532	0.226
CGTCCAAGGTCATAAGAGGTCAGTGAAGACAGAT	7.91	7.9	5.88	7.04	2.11	5.7	5.38	5.99	2.54	4.85
ATATGTAGGTTAGGGTCGTTCAGAAAGTAGGGAA	2.59	2.54	0.724	3.09	1.65	4.31	5.88	4.99	2.44	4.12
